Measurements: PubChem BioAssay (NCATS)
Results filed as inconclusive are left out. Activity calls are given as the source filed them. Unless noted, calls follow the shape of the dose curve; as a rule, active = well fitted curve in the direction sought with a large enough effect; inconclusive = small, poorly fitted or top-dose-only effect, or another doubt; inactive = no such curve, though single readings can be large; an effect the other way counts as inactive or inconclusive.

What was measured:
[1] = Cell Viability - Jurkat (AID 426;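 active = dose-dependent loss of cell ATP signal giving a full or clear fitted curve, ranked by lower potency value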; also: potency is read from the fitted curve at half-maximal effect); conditions: qHTS
Outline: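 Jurkat (clone E6-1, human T-cell leukemia) cells, 5000/well in complete medium, were exposed to compound for 40 hr at 37 °C. Viability was read as intracellular ATP by CellTiter-Glo luminescence; AC50 came from Hill fits of concentration-response data.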

[2] = Cell Viability - Hek293 (AID 427;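 active = compounds whose dose-response curve shows a full or clear partial loss of cell viability, called from curve shape rather than a numeric limit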;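 also: potency is read from the fitted curve at half-maximal effect; cells exposed to compound for 40 hours at 37 °C before reading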); conditions: qHTS
Outline: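 Luminescent ATP read-out (CellTiter-Glo, 20 min RT) after 40 hr compound exposure at 37 °C in complete medium. Signal normalized to DMSO (basal) and 100 uM tamoxifen (100% inhibition); concentration-response fitted with the standard Hill equation to give AC50.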

[3] = Cell Viability - HepG2 (AID 433; calls by dose curve;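 also: potency is read from the fitted curve at half-maximal effect; potency for ATP loss meaning cytotoxicity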); conditions: qHTS
Outline: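 Read-out is luciferase-based quantitation of cellular ATP as a measure of viable HepG2 cells after 40 h treatment at 37 °C. Signal decrease is scaled between DMSO-only and 100 uM tamoxifen controls, with AC50 fitted by the Hill equation.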

[4] = Cell Viability - MRC5 (AID 434; calls by dose curve;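 also: potency is read from the fitted curve at half-maximal effect; potency reflects cytotoxicity seen as loss of intracellular ATP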); conditions: MRC5 lung fibroblast viability, qHTS
Outline: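 MRC5 normal human lung fibroblasts, 1500 cells/well, exposed to compound for 40 hr at 37 C. Cellular ATP was read by CellTiter-Glo luminescence; data normalized to DMSO and 100 uM tamoxifen, with AC50 from Hill fits.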

[5] = molecular target: Mitogen-activated protein kinase 10 (Mus musculus) (UniProt Q61831); assay: JNK3 AlphaScreen Assay (AID 530; active = well fitted curve in either direction with a large enough effect, not every such curve was filed as active;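 also: kinase came from lysate of stimulated human HepG2 cells; signal reports phosphorylation of biotinylated GST-cJun 1-79 at Ser73 with 10 µM ATP; % is scaled to controls: 0 for no effect and ±100 for the full control effect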)
Outline: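 qHTS format: compounds tested as titrations against IL-1beta/TNF-alpha-activated HepG2 lysate JNK3 with biotin-GST-cJun substrate and 10 uM ATP at room temperature. Loss of anti-phospho-cJun AlphaScreen signal indicates inhibition.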

[6] = Cell Viability - N2a (AID 540); conditions: N2a mouse neuroblastoma cell viability; at 92.2 µM (top of the series);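 also: plate controls were DMSO alone for no effect and tamoxifen control for full effect; nearly all actives have a fitted effect of over 45% in size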
Outline: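 Mouse neuroblastoma N2a cells (1500/well) were preincubated 5 hr at 37 °C, then exposed to compounds for 40 hr at 37 °C in complete medium. Viability was read as intracellular ATP by CellTiter-Glo luminescence; AC50 from Hill fits.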

[7] = Cell Viability - NIH 3T3 (AID 541); conditions: NIH 3T3 cell viability, qHTS; activity change, negative = cytotoxicity: at 92.2 µM (top of the series);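 also: plate controls were DMSO alone for no effect and tamoxifen positive control for full effect; nearly all actives have a fitted effect of over 25% in size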
Outline: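 NIH 3T3 mouse embryo fibroblasts (1000 cells/well) were plated in complete medium and treated with compound for 40 hr at 37 °C. Viability was read as intracellular ATP by CellTiter-Glo luminescence; AC50 values came from Hill-equation fits of concentration-response data.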

[8] = Cell Viability - HUV-EC-C (AID 542); also: % is scaled to controls: 0 for no effect and ±100 for the full control effect; nearly all actives have a fitted effect of over 35% in size
Outline: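 HUV-EC-C normal human vascular endothelial cells, 1000 cells/well, pre-incubated 5 hr at 37 °C, then exposed to compounds for 40 hr at 37 °C in complete medium. Viability measured as intracellular ATP by CellTiter-Glo luminescence; AC50 from Hill fits.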

[9] = Cell Viability - H-4-II-E (AID 543); also: % is scaled to controls: 0 for no effect and ±100 for the full control effect; nearly all actives have a fitted effect of over 35% in size
Outline: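 Rat hepatoma H-4-II-E cells (1500/well) were plated, incubated 5 hr at 37 °C, then exposed to compounds for 40 hr at 37 °C. Cellular ATP was read by CellTiter-Glo luminescence; AC50 came from Hill-equation fits of concentration-response data.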

[10] = Cell Viability - SH-SY5Y (AID 544); conditions: SH-SY5Y neuroblastoma cell viability; viability change, negative = cytotoxic: at 92.2 µM (top of the series); also: nearly all actives have a fitted effect of over 55% in size
Outline: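 Human neuroblastoma SH-SY5Y cells (1500/well) in complete medium were exposed to compounds for 40 hr at 37 °C; intracellular ATP was then quantified by CellTiter-Glo luminescence after 20 min at room temperature. AC50 came from Hill-equation concentration-response fits.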

[11] = Cell Viability - Renal Proximal Tubule (AID 545); conditions: renal proximal tubule cells viability; at 91.7 µM (top of the series), primary cells of rat origin unless noted; also: nearly all actives have a fitted effect of over 40% in size
Outline: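 Luminescent ATP signal (CellTiter-Glo) served as the viability read-out after 40 hr compound exposure of freshly isolated rat proximal tubule cells at 37 °C. Concentration-dependent ATP loss was fitted with the Hill equation to give AC50.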

[12] = Cell Viability - Mesenchymal (AID 546);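 also: cells exposed to compound for 40 hours before reading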
Outline: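 Human kidney mesenchymal cells from normal renal glomeruli, 1000 cells/well, rested 5 hr at 37 °C, then treated 40 hr at 37 °C in complete medium. Cellular ATP read by CellTiter-Glo luminescence; AC50 from Hill-equation fits.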

[13] = Cellular Toxicity (caspase-3) HepG2 (AID 654);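 also: cells exposed to compound for 16 hours before reading; 0% = DMSO alone and 100% = caspase signal from 100 µM tamoxifen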
Outline: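 HepG2 cells (1500/well) in complete medium were treated with compounds for 16 hr at 37 °C. Caspase-3/7 activity was then read as luminescence from peptide-aminoluciferin cleavage. AC50 came from Hill fits, normalized to DMSO and 100 uM tamoxifen.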

[14] = Cellular Toxicity (caspase-3) Jurkat (AID 655); conditions: Jurkat caspase-3 activation, luminescence, DMSO = 0%, tamoxifen = 100%; at 92.2 µM (top of the series);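 also: cells exposed to compound for 16 h at 37 °C before reading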
Outline: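 5000 Jurkat cells/well; compound 16 hr, 37 °C; Caspase-Glo 3/7 added, 20 min RT; luminescence read. Norm: DMSO = 0%, tamoxifen 100 uM = 100%. AC50, Hill model.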

[15] = Cellular Toxicity (caspase-3) HUV-EC-C (AID 656)
Outline: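 qHTS; HUV-EC-C, 1000 cells/well; 5 hr settle, 16 hr cmpd, 37°C; Caspase-Glo 3/7, 20 min RT; luminescence. Norm: DMSO = 0%, tamoxifen 100 uM = 100%. Hill-fit AC50.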

[16] = Cellular Toxicity (caspase-3) SHSY5Y (AID 657)
Outline: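 qHTS, SH-SY5Y, 1500 cells/well, 5 h pre-incubation 37 °C; compound 16 h 37 °C; Caspase-Glo 3/7 1 h RT; luminescence. Norm.: DMSO = 0, 10 uM staurosporine = 100%. Hill fit → AC50.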

[17] = Cellular Toxicity (caspase-3) BJ (AID 658);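 also: 0% = DMSO basal and 100% = 10 µM staurosporine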
Outline: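 BJ human foreskin fibroblasts, 1000 cells/well, treated 16 hours at 37 °C in complete medium; caspase 3/7 activity by Caspase-Glo luminescence after 1 hr at room temperature. Normalized to DMSO and 10 uM staurosporine; AC50 from Hill fits.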

[18] = Cellular Toxicity (caspase-3) MRC-5 (AID 659);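 also: 0% = DMSO basal and 100% = 10 µM staurosporine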
Outline: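 MRC-5 human normal lung fibroblasts, 1500 cells/well, treated 16 h at 37 °C in complete medium. Caspase 3/7 measured by Caspase-Glo luminescence after 1 h at room temperature. Normalized to DMSO and 10 uM staurosporine; AC50 from Hill fit.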

[19] = Cellular Toxicity (caspase-3) Mesangial (AID 660)
Outline: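 Human renal glomerular mesangial cells (1000/well) were treated with compounds for 16 h at 37 °C in complete medium, then caspase 3/7 activity was read by Caspase-Glo luminescence. Data were normalized to DMSO and 100 uM tamoxifen; AC50 from Hill fits.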

[20] = Cellular Toxicity (caspase-3) SK-N-SH (AID 661);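 also: 0% = DMSO basal and 100% = 10 µM staurosporine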
Outline: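 SK-N-SH human neuroblastoma cells (1500/well) were treated with compounds for 16 hr at 37 °C in complete medium; caspase 3/7 activity was read by Caspase-Glo luminescence. AC50 came from Hill fits of data normalized to DMSO and 10 uM staurosporine.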

[21] = Cellular Toxicity (caspase-3) H-4-II-E (AID 663);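 also: cells exposed to compound for 16 hr before readout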
Outline: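 Rat hepatoma H-4-II-E cells (1500/well) plated 5 hr, then exposed to compound titrations for 16 hr at 37 °C. Caspase-Glo 3/7 luminescence read after 20 min at RT; data normalized to DMSO and 100 uM tamoxifen, AC50 from Hill fits.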

COc1ccc(C=O)cc1OC
inactive: Potency [1] > 92 µM | Potency [2] > 92 µM | Potency [3] > 92 µM | Potency [4] > 92 µM | outcome [5] | activity change, negative = cytotoxicity [6] -19.3% | activity change, negative = cytotoxicity [7] -14% | Potency [8] | Potency [9] | Potency [10] | activity change, negative = cytotoxicity [11] -7.47% | outcome [12] | outcome [13] | caspase-3 activation [14] 1.2% | outcome [15] | outcome [16] | outcome [17] | outcome [18] | outcome [19] | outcome [20] | outcome [21]
